About 79,000 compounds went through this panel and 15% of them were active in at least one assay; those are over-represented in the sample as a whole. Activity calls are given as the source filed them. Cut-off read from the data, not from the text of the source: active = growth inhibition above about 70%; inactive = the rest.
Legend:
[1] = NCI Yeast Anticancer Drug Screen. Data for the rad52 strain (AID 147);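 note: 0% = growth of vehicle-treated control cultures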; settings: S. cerevisiae rad52 mutant growth inhibition, hits give high values
Outline: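 Measured: yeast growth inhibition. System: strain with a defined DNA damage repair alteration. Reference: vehicle-treated control cultures.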

[2] = NCI Yeast Anticancer Drug Screen. Data for the wt1 strain (AID 149);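 note: 0% = growth of vehicle-treated wt1 cultures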; settings: S. cerevisiae wt1 strain (SPY 50644) growth inhibition, hits give high values
Outline: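 The wt1 strain was treated with compounds, and growth was compared with vehicle-treated cultures to give inhibition.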

[3] = NCI Yeast Anticancer Drug Screen. Data for the rad50EPP+ strain (AID 151);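 note: 0% = growth of vehicle-treated control cultures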; settings: S. cerevisiae rad50 mutant strain, hits give high values
Outline: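 One strain with a rad50 alteration (rad50EPP+) was compound-treated, its growth then compared to that of vehicle controls.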

[4] = NCI Yeast Anticancer Drug Screen. Data for the mgt1 strain (AID 153); settings: S. cerevisiae mgt1 mutant growth inhibition, hits give high values
Outline: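 After exposure of the mgt1 yeast mutant to compound, growth was measured and reported as inhibition compared with vehicle controls.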

[5] = NCI Yeast Anticancer Drug Screen. Data for the rad50 strain (AID 155);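 note: 0% = growth of vehicle-only cultures of the same strain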; settings: S. cerevisiae rad50 strain growth inhibition, hits give high values
Outline: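 Cells are treated with compound, grown, and their growth is then scored against vehicle-only cultures of the same repair-deficient yeast strain.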

[6] = NCI Yeast Anticancer Drug Screen. Data for the mec2-1 strain (AID 157); settings: S. cerevisiae mec2-1 strain, hits give high values
Outline: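 Test agents were screened against the mec2-1 yeast strain, with defined DNA repair or cell cycle alteration. Growth was scored as inhibition against vehicle-only controls.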

[7] = NCI Yeast Anticancer Drug Screen. Data for the rad14 strain (AID 159);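 note: 0% = growth of vehicle-treated control cultures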; settings: S. cerevisiae rad14 strain growth inhibition, hits give high values
Outline: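 Readout: yeast growth inhibition, referenced to vehicle-only cultures. Strain bears a defined alteration in DNA damage repair.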

[8] = NCI Yeast Anticancer Drug Screen. Data for the sgs1 mgt1 strain (AID 161);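 note: 0% = growth of cultures given vehicle only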; settings: S. cerevisiae sgs1 mgt1 strain, hits give high values
Outline: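 Read-out: growth inhibition vs vehicle controls. Cells: mutant yeast strain deficient in DNA damage repair.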

[9] = NCI Yeast Anticancer Drug Screen. Data for the CLN2oe strain (AID 163);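 note: 0% = growth of vehicle-only control cultures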; settings: S. cerevisiae CLN2oe strain, hits give high values
Outline: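 Here, growth inhibition in a cell-cycle-altered yeast strain after compound exposure was quantified against vehicle control growth.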

[10] = NCI Yeast Anticancer Drug Screen. Data for the cln2 rad14 strain (AID 165);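 note: 0% = growth equal to vehicle treated cultures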; settings: S. cerevisiae cln2 rad14 strain, hits give high values
Outline: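 Growth of compound-exposed yeast (cln2 rad14 genotype) measured and expressed as inhibition relative to vehicle.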

[11] = NCI Yeast Anticancer Drug Screen. Data for the bub3 strain (AID 167); settings: S. cerevisiae bub3 mutant strain, hits give high values
Outline: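 Part of a panel of yeast mutants defective in DNA damage repair or cell cycle regulation. Each strain is grown with compound, and inhibition is calculated relative to solvent-treated cultures.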

[12] = NCI Yeast Anticancer Drug Screen. Data for the wt2 strain (AID 169);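 note: 0% = growth of vehicle-treated yeast cultures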; settings: S. cerevisiae wt2 strain growth inhibition, hits give high values
Outline: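 Genetically defined yeast strains from a DNA-repair/cell-cycle panel were used. Compound-exposed yeast growth was measured, and the inhibition was calculated relative to vehicle treatment.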

[13] = NCI Yeast Anticancer Drug Screen. Data for the mlh1 strain (AID 171);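 note: 0% = growth of vehicle-treated control cultures of the same strain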; settings: S. cerevisiae mlh1 strain growth inhibition, hits give high values
Outline: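 Here the genetically defined yeast mutant is grown with each compound, and the extent to which its growth falls below that of vehicle-exposed cells is reported.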

[14] = NCI Yeast Anticancer Drug Screen. Data for the sgs1 strain (AID 173);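 note: 0% = growth of vehicle-only control cultures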; settings: S. cerevisiae sgs1 mutant, hits give high values
Outline: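 Relative growth inhibition, referenced to vehicle, was determined in a yeast strain with a defined alteration affecting DNA damage repair or cell cycle control after compound exposure.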

[15] = NCI Yeast Anticancer Drug Screen. Data for the mlh1 rad18 strain (AID 175); settings: S. cerevisiae mlh1 rad18 strain growth inhibition, hits give high values
Outline: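 In this whole-cell yeast screen, a strain with altered DNA damage repair is challenged with compound, and its growth is measured against matched vehicle-treated controls.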

[16] = NCI Yeast Anticancer Drug Screen. Data for the rad18 strain (AID 177); settings: S. cerevisiae rad18 mutant growth inhibition, hits give high values
Outline: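 Screen uses a yeast strain with a defined lesion in DNA damage repair; compound effect is read as loss of growth compared to untreated vehicle cultures.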

[17] = at 5.0 µM (retest, dose inferred, filed as 0.5)
[18] = at 50.0 µM (retest, dose inferred, filed as 5.0)

Measured: growth inhibition

C[CH2][Sn]([CH2]C)([O]C(=O)C(N)Cc1ccccc1)[O]C(=O)C(N)Cc1ccccc1 (stereo not drawn)
inactive: [1]; at 1.2 µM 1% | [1]; at 3.7 µM -4% | [1]; at 11.0 µM 2% | [1]; at 33.0 µM 14% | [1]; at 100.0 µM 52% | [2]; at 1.2 µM 1% | [2]; at 3.7 µM 1% | [2]; at 11.0 µM 14% | [2]; at 33.0 µM 19% | [2]; at 100.0 µM 54% | [3]; at 1.2 µM -13% | [3]; at 3.7 µM -13% | [3]; at 11.0 µM 9% | [3]; at 33.0 µM -28% | [3]; at 100.0 µM -11% | [4]; at 1.2 µM 6% | [4]; at 3.7 µM -2% | [4]; at 11.0 µM 1% | [4]; at 33.0 µM 23% | [4]; at 100.0 µM 56% | [5]; at 1.2 µM 10% | [5]; at 3.7 µM 3% | [5]; [17] 19% | [5]; at 11.0 µM 14% | [5]; at 33.0 µM 15% | [5]; [18] 20% | [5]; at 50.0 µM 55.8% | [5]; at 100.0 µM 54% | [6]; at 1.2 µM 3% | [6]; at 3.7 µM 3% | [6]; [17] 19% | [6]; at 11.0 µM 0% | [6]; at 33.0 µM 3% | [6]; [18] 36% | [6]; at 100.0 µM 49% | [7]; at 1.2 µM -23% | [7]; at 3.7 µM -11% | [7]; at 11.0 µM -17% | [7]; at 33.0 µM -13% | [7]; at 100.0 µM 7% | [8]; [17] -21% | [8]; [18] 59% | [8]; at 50.0 µM 16.1% | [9]; at 1.2 µM 4% | [9]; at 3.7 µM -1% | [9]; at 11.0 µM 10% | [9]; at 33.0 µM 14% | [9]; at 100.0 µM 36% | [10]; [17] 17% | [10]; at 50.0 µM 61.1% | [11]; at 1.2 µM -23% | [11]; at 3.7 µM -25% | [11]; [17] 2% | [11]; at 11.0 µM -39% | [11]; at 33.0 µM -29% | [11]; at 50.0 µM 47.7% | [11]; at 100.0 µM 32% | [12]; at 1.2 µM -15% | [12]; at 3.7 µM -21% | [12]; at 11.0 µM -13% | [12]; at 33.0 µM -2% | [13]; at 1.2 µM 6% | [13]; at 3.7 µM -2% | [13]; at 11.0 µM 1% | [13]; at 33.0 µM 23% | [13]; at 100.0 µM 56% | [14]; at 1.2 µM -8% | [14]; at 3.7 µM 7% | [14]; at 11.0 µM 4% | [14]; at 33.0 µM 0% | [14]; at 100.0 µM 42% | [15]; [17] 17% | [15]; [18] 23% | [15]; at 50.0 µM -22.9% | [16]; at 1.2 µM 3% | [16]; at 3.7 µM 2% | [16]; at 11.0 µM 6% | [16]; at 33.0 µM 22% | [16]; at 100.0 µM 65%
active: [6]; at 50.0 µM 70.5% | [10]; [18] 76% | [11]; [18] 74% | [12]; at 100.0 µM 78%

From PubChem BioAssay (NCI)
